Laboratory results reported in PubChem BioAssay AID1159580 (chemical genetic matrix, 2015).
About 2,000 (36%) of roughly 5,500 compounds were called active. Another 18% or so got no clear call; they are omitted. Cut-off read from the data, not from the text of the source: active = normalized growth mostly below about 0.91 (no sharp cut-off); inconclusive = no clear call, values can overlap the other calls; inactive = mostly above about 0.92. This is one part of the list.

Test: chemical genetic growth profiling, strain panel (AID 1159580);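 note: tested at 20 µM; growth read once vehicle control cultures reached saturation at 30 °C; 1 = growth at the plate median or of vehicle wells; lower values mean less growth of the strain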
Settings: growth OD

Measured: normalized growth

NC(=O)c1ccc([N+](=O)[O-])cc1Cl
inactive: S. cerevisiae deletion strains, locus YKL009W, strain mrt4, active compounds read low 0.977 | S. cerevisiae deletion strains, locus YKL068W, active compounds read low 0.977 | S. cerevisiae deletion strains, locus YKL085W, strain MDH1 (second series), active compounds read low 0.98 | S. cerevisiae deletion strains, locus YKL085W, strain MDH1, active compounds read low 0.98 | S. cerevisiae deletion strains, locus YKL160W, strain elf1, active compounds read low 1.03 | S. cerevisiae deletion strains, locus YKL190W, strain CNB1, active compounds read low 0.968 | S. cerevisiae deletion strains, locus YKR001C, strain vps1, active compounds read low 0.969 | S. cerevisiae deletion strains, locus YKR026C, strain gcn3, active compounds read low 0.981 | S. cerevisiae deletion strains, locus YKR091W, strain srl3, active compounds read low 0.977 | S. cerevisiae deletion strains, locus YLL001W, strain dnm1, active compounds read low 1 | S. cerevisiae deletion strains, locus YLL026W, active compounds read low 1.01 | S. cerevisiae deletion strains, locus YLL041C, strain sdh2, active compounds read low 0.982 | S. cerevisiae deletion strains, locus YLR027C, strain aat2, active compounds read low 1.01 | S. cerevisiae deletion strains, locus YLR039C, strain RIC1, active compounds read low 0.927 | S. cerevisiae deletion strains, locus YLR058C, strain SHM2, active compounds read low 0.963 | S. cerevisiae deletion strains, locus YLR102C, strain apc9, active compounds read low 0.971 | S. cerevisiae deletion strains, locus YLR113W, strain HOG1, active compounds read low 0.961 | S. cerevisiae deletion strains, locus YLR221C, strain rsa3, active compounds read low 0.956 | S. cerevisiae deletion strains, locus YLR258W, strain gsy2, active compounds read low 0.956 | S. cerevisiae deletion strains, locus YLR262C, strain YPT6 (second series), active compounds read low 0.991 | S. cerevisiae deletion strains, locus YLR262C, strain YPT6, active compounds read low 0.838 | S. cerevisiae deletion strains, locus YLR268W, strain sec22, active compounds read low 0.961 | S. cerevisiae deletion strains, locus YLR320W, strain mms22, active compounds read low 0.965 | S. cerevisiae deletion strains, locus YLR330W, strain CHS5, active compounds read low 0.98 | S. cerevisiae deletion strains, locus YLR342W, strain FKS1 (second series), active compounds read low 1 | S. cerevisiae deletion strains, locus YLR342W, strain FKS1, active compounds read low 1 | S. cerevisiae deletion strains, locus YLR357W, strain rsc2, active compounds read low 0.965 | S. cerevisiae deletion strains, locus YLR370C, strain arc18, active compounds read low 0.972 | S. cerevisiae deletion strains, locus YLR371W, strain rom2, active compounds read low 0.982 | S. cerevisiae deletion strains, locus YLR384C, strain iki3, active compounds read low 0.992 | S. cerevisiae deletion strains, locus YLR418C, strain cdc73, active compounds read low 0.949 | S. cerevisiae deletion strains, locus YML016C, strain PPZ1, active compounds read low 0.98 | S. cerevisiae deletion strains, locus YML032C, strain rad52, active compounds read low 0.999 | S. cerevisiae deletion strains, locus YML120C, strain ndi1, active compounds read low 1 | S. cerevisiae deletion strains, locus YML124C, strain tub3, active compounds read low 0.984 | S. cerevisiae deletion strains, locus YMR058W, strain fet3, active compounds read low 0.977 | S. cerevisiae deletion strains, locus YMR078C, strain ctf18, active compounds read low 0.977 | S. cerevisiae deletion strains, locus YMR125W, strain sto1, active compounds read low 0.973 | S. cerevisiae deletion strains, locus YMR129W, active compounds read low 0.975 | S. cerevisiae deletion strains, locus YMR205C, strain PFK2, active compounds read low 1.01 | S. cerevisiae deletion strains, locus YMR223W, strain ubp8, active compounds read low 0.988 | S. cerevisiae deletion strains, locus YMR231W, strain pep5, active compounds read low 0.98 | S. cerevisiae deletion strains, locus YMR263W, strain SAP30, active compounds read low 0.968 | S. cerevisiae deletion strains, locus YMR307W, strain GAS1, active compounds read low 0.891 | S. cerevisiae deletion strains, locus YNL067W, strain RPL9B, active compounds read low 0.969 | S. cerevisiae deletion strains, locus YNL071W, strain lat1, active compounds read low 0.974 | S. cerevisiae deletion strains, locus YNL128W, strain TEP1, active compounds read low 0.972 | S. cerevisiae deletion strains, locus YNL153C, strain GIM3, active compounds read low 0.964 | S. cerevisiae deletion strains, locus YNL183C, strain NPR1, active compounds read low 0.895 | S. cerevisiae deletion strains, locus YNL209W, strain ssb2, active compounds read low 0.964 | S. cerevisiae deletion strains, locus YNL233W, strain BNI4, active compounds read low 0.982 | S. cerevisiae deletion strains, locus YNL248C, strain rpa49, active compounds read low 0.931 | S. cerevisiae deletion strains, locus YNL250W, strain rad50, active compounds read low 0.971 | S. cerevisiae deletion strains, locus YNL271C, strain bni1, active compounds read low 0.981 | S. cerevisiae deletion strains, locus YNL298W, strain CLA4, active compounds read low 0.98 | S. cerevisiae deletion strains, locus YNL307C, strain MCK1, active compounds read low 0.989 | S. cerevisiae deletion strains, locus YNL322C, strain KRE1 (second series), active compounds read low 0.983 | S. cerevisiae deletion strains, locus YNL322C, strain KRE1, active compounds read low 0.981 | S. cerevisiae deletion strains, locus YNR049C, strain mso1, active compounds read low 0.97 | S. cerevisiae deletion strains, locus YNR052C, strain pop2, active compounds read low 0.978 | S. cerevisiae deletion strains, locus YOL006C, strain TOP1, active compounds read low 0.886 | S. cerevisiae deletion strains, locus YOL012C, strain htz1 0.79 | S. cerevisiae deletion strains, locus YOL147C, strain pex11, active compounds read low 0.98 | S. cerevisiae deletion strains, locus YOR001W, strain rrp6, active compounds read low 1 | S. cerevisiae deletion strains, locus YOR061W, strain CKA2, active compounds read low 0.951 | S. cerevisiae deletion strains, locus YOR069W, strain VPS5, active compounds read low 0.993 | S. cerevisiae deletion strains, locus YOR070C, strain gyp1, active compounds read low 0.972 | S. cerevisiae deletion strains, locus YOR080W, strain dia2, active compounds read low 0.999 | S. cerevisiae deletion strains, locus YOR083W, strain WHI5, active compounds read low 0.989 | S. cerevisiae deletion strains, locus YOR106W, strain vam3, active compounds read low 0.987 | S. cerevisiae deletion strains, locus YOR136W, strain idh2, active compounds read low 0.99 | S. cerevisiae deletion strains, locus YOR144C, strain elg1, active compounds read low 0.991 | S. cerevisiae deletion strains, locus YOR184W, strain ser1, active compounds read low 0.982 | S. cerevisiae deletion strains, locus YOR231W, strain MKK1, active compounds read low 0.956 | S. cerevisiae deletion strains, locus YOR265W, strain rbl2, active compounds read low 0.985 | S. cerevisiae deletion strains, locus YOR270C, strain vph1, active compounds read low 0.929 | S. cerevisiae deletion strains, locus YOR290C, strain snf2, active compounds read low 0.915 | S. cerevisiae deletion strains, locus YOR316C, strain cot1, active compounds read low 0.962 | S. cerevisiae deletion strains, locus YPL051W, strain arl3, active compounds read low 0.988 | S. cerevisiae deletion strains, locus YPL055C, strain LGE1, active compounds read low 0.941 | S. cerevisiae deletion strains, locus YPL078C, strain atp4, active compounds read low 1.02 | S. cerevisiae deletion strains, locus YPL106C, strain sse1, active compounds read low 0.957 | S. cerevisiae deletion strains, locus YPL240C, strain hsp82, active compounds read low 0.986 | S. cerevisiae deletion strains, locus YPL241C, strain CIN2, active compounds read low 1.01 | S. cerevisiae deletion strains, locus YPL256C, strain CLN2, active compounds read low 0.941 | S. cerevisiae deletion strains, locus YPR119W, strain clb2, active compounds read low 0.986 | S. cerevisiae deletion strains, locus YPR141C, strain kar3, active compounds read low 0.955 | S. cerevisiae deletion strains, locus YPR163C, strain tif3, active compounds read low 0.989 | S. cerevisiae deletion strains, locus YPR167C, strain met16, active compounds read low 0.962 | S. cerevisiae deletion strains, strain wtn01, active compounds read low 0.969 | S. cerevisiae strains, strain wild type, active compounds read low 0.981
